# PubChem BioAssay AID624483 (NMMLSC, 2012)
# The campaign covered roughly 360,000 compounds. About 11,000 (3.1%) were called active. About 2% were inconclusive and are not listed. Many of the other results were omitted from the sample, so actives are more common in it than they were. Unmarked numbers belong to inactive results. No stated cut-off is given here; in the data, active means fluorescence intensity above about 16000; inconclusive means no clear call, values can overlap the other calls; inactive means below that.
# Assay: counter-screen for toxin protease inhibitors: compound fluorescence, primary screen, artefact control for toxin protease inhibitor project, biochemical, multiplex microsphere, HTS (AID 624483)
# Details: compound autofluorescence counterscreen, microsphere flow cytometry; active compounds read high
row,SMILES,fluorescence intensity
1,Cc1onc(-c2c(Cl)cccc2Cl)c1C(=O)c1c[nH]c(C(=O)NC2CC2)c1,23200 (active)
2,Cn1c(-c2ccc(F)cc2)cnc1SCC(=O)NCc1ccco1,9840
3,Cc1cc(OCC(=O)N(C)c2c(N)n(Cc3ccccc3)c(=O)[nH]c2=O)c(C(C)C)cc1Cl,5120
4,CC(C)(CCl)C(=O)Nc1ccc(Sc2ccc(F)cc2)cc1,20700 (active)
5,COc1ccc(/C=N/Nc2nc3ccccc3c(=O)[nH]2)cc1,19400 (active)
6,COCCCNc1ccn2nc(-c3ccc(CC(C)C)cc3)cc2n1,3740
7,COc1ccc(N2CCN(CCNC(=O)c3nnc(Cc4c(F)cccc4Cl)o3)CC2)cc1,24000 (active)
8,CCCCc1nnc(NC(=O)CSc2nc(C)cc(=O)[nH]2)s1,22200 (active)
9,Cc1cc(C)n(-c2nc(C(F)(F)F)nc3ccccc23)n1,3100
10,Nc1cccc(-c2cncc(N3CCN(Cc4ccccn4)CC3)n2)c1,3020
11,CC1CCN(C(=O)c2cc3nc(C4CC4)cc(C(F)(F)F)n3n2)CC1,3040
12,Cc1ccccc1C(OCCN(C)C)C1CCCCC1 (stereo not given),2370
13,Cc1ccc(CN2CCN(c3ccccc3Cl)CC2)o1,3970
14,C=CCn1c2c(c3ccccc31)CCC2,6080
15,OC[C@@H]1CN(Cc2ccc(F)cc2)C[C@H](n2cnc3c(NC4CCCC4)ncnc32)O1,3760
16,O=C1NC(O)CCN1C1CC(O)C(CO)O1 (stereo not given),6570
17,CC1(C2CC2)NC(=O)N(CC(=O)N2CCN(c3ccccc3F)CC2)C1=O (stereo not given),2860
18,CCOC(=O)c1ccc(-n2c(CCC(=O)O)ccc2-c2ccccc2)cc1,3600
19,Nc1[nH]c(C(=O)c2ccccc2)c(-c2ccncc2)c1C(=O)NCc1cccc2ccccc12,5030
20,COc1ccc(C(=O)CC(=O)c2ccc(C)cc2)c(O)c1,4090
21,COC(=O)[C@@]1(Cc2ccc(F)cc2)[C@H]2c3cc(C(=O)N4CCCC4)n(Cc4ccc(OC(F)(F)F)cc4)c3C[C@H]2CN1C(=O)c1ccccc1,4360
22,CCCNC(=O)COc1coc(CN2CCN(Cc3ccccc3)CC2)cc1=O,5680
23,Cc1ccccc1CSc1nnc(CCCCCNC(=O)OC(C)(C)C)o1,3660
24,COc1ccc(NC(=S)N2N=CCC2c2ccccc2)cc1 (stereo not given),22400 (active)

row,SMILES,fluorescence intensity
1,CN(Cc1nc2ccccc2c(=O)[nH]1)Cc1cc(=O)oc2ccc3ccccc3c12,10600
2,CCOC(=O)C1CCN(C(=O)Nc2cccc(OC)c2)CC1,3130
3,CCC1(C)Cc2c(sc3nnn(CC(=O)Nc4ccc(Cl)cc4)c(=O)c23)CO1 (stereo not given),22700 (active)
4,COc1ccc(NC(=O)NCCN2CCN(c3ccc(C)cc3)CC2)c(Cl)c1,3770
5,CC(=O)Nc1ccc(NC(=O)c2ccc3c(c2)C(=O)N(c2ccccc2C)C3=O)cc1,3300
6,O=C(c1ccc(CN2CCOCC2)cc1)N1CCN(c2ccccc2F)CC1,3620
7,CC(=O)NS(=O)(=O)c1ccc(NC(=S)NC(=O)C(C)(C)C)cc1,24700 (active)
8,CC(C)(O)C1=C[N+](=O)CC=C1,6070
9,CC1(C)CC(=O)C/C(=N\NC(=O)c2cccs2)C1,2600
10,C=C(C)C1CC=C(C)/C(=N\NC(=O)CNc2ccccc2OC)C1 (stereo not given),2580
11,OC[C@@H]1CN(Cc2cccs2)C[C@H](n2cnc3c(Nc4ccccc4)ncnc32)O1,2850
12,Cc1ccc(C2SCC(=O)N2c2ccccc2)cc1 (stereo not given),3540
13,O=C(C1CC(=O)N(C2CCCC2)C1)N1CCC2(CC1)OCCO2 (stereo not given),21300 (active)
14,Cc1ccc(S(=O)(=O)CCC(=O)OCC(=O)NCCc2ccc(S(N)(=O)=O)cc2)cc1,5910
15,CCCC(C)n1[nH]c(=O)c2c1NC(=O)CSC2c1ccc(OC)c(OC)c1 (stereo not given),20600 (active)
16,COC(=O)c1sc2ncccc2c1OCc1ccc(Cl)cc1Cl,23500 (active)
17,CC(C)C[C@H]1CNC(=O)C(=O)N1C[C@H]1CCCN1C[C@H](Cc1ccc(O)cc1)N1C[C@H](CC(C)C)N(CC2CCCCCC2)C(=O)C1=O,4880
18,CC(C)(C)OC(=O)N/N=C/c1ccc(C(=O)O)cc1,2640
19,Cc1ccc(S(=O)(=O)N2CCCC(C(=O)N3CCN(C)CC3)C2)cc1 (stereo not given),5490
20,Nc1c(NCCc2ccccc2)c2ccccc2oc1=O,3190
21,CC1=C(C(=O)N2CCOCC2)CC(CC(=O)NCC2CCCCC2)C(=O)N1Cc1ccc(F)cc1 (stereo not given),3780
22,COc1cc(/C=C/C(=O)OCC(=O)NCCCc2ccccc2)ccc1O,5380
23,O=C(N1CCOCC1)N(Cc1ccccc1)c1ccccn1,3710
24,CCOC(=O)c1cccc(NC(=O)CCOc2ccccc2)c1,3720

row,SMILES,fluorescence intensity
1,CN(C(=O)Cn1nnc(-c2ccc(F)cc2)n1)C1CCS(=O)(=O)C1 (stereo not given),6480
2,O=C(CN1CCSCC1)N/N=C/c1ccc(F)cc1F,23700 (active)
3,O=C(CC(NCCN1CCOCC1)C(=O)O)Nc1cccc(Cl)c1 (stereo not given),3410
4,COC(=O)C1(C(=O)OC)C/C=C\CN(S(=O)(=O)c2ccccc2[N+](=O)[O-])CCC1,5420
5,CCOc1ccc(NC(=O)c2ccc(NC(=O)C3CCCO3)cc2)cc1 (stereo not given),5940
6,CCCc1nc2c3ccccc3ccn2c1Cc1ccccc1C(F)(F)F,5310
7,c1ccc(COc2nsnc2N2CCOCC2)cc1,4190
8,CCOc1ccc2[nH]c(=S)sc2c1,5910
9,Cc1nc2ccc(NC(=O)C(F)(F)F)cc2o1,21700 (active)
10,CC1C(=O)N(Cc2cn(Cc3ccco3)nn2)CCS(=O)(=O)N1Cc1ccc(-c2cccc(CO)c2)cc1 (stereo not given),3680
11,CCOc1ccc(/C=C(/C#N)c2nnc(N3CCOCC3)n2-c2ccccc2)cc1OC,3950
12,N#Cc1ccccc1-n1c(N)c(C(=O)N2CCCC2)sc1=S,9660
13,O=C(c1ccc2c(c1)N(Cc1ccc(F)cc1)C(=O)CS2)N1CCOCC1,23800 (active)
14,COc1cc(C(O)c2nc(-c3cnn(C)c3)cs2)ccc1F (stereo not given),3800
15,O=C(Nc1ccccc1)c1ccccc1NC(=O)C(F)(F)F,9920
16,FC(F)(F)Oc1ccccc1C(c1nnnn1C1CCCCC1)N1CCN(C/C=C/c2ccccc2)CC1 (stereo not given),4590
17,CCOC(=O)c1cnc2nc(SCc3ccccc3Cl)[nH]n2c1=O,4010
18,CCOC(=O)[C@]12CCCC=C1N(Cc1ccc3c(c1)OCO3)C(=O)[C@H](CC(=O)N1CCN(C(=O)c3ccco3)CC1)C2,3930
19,CCc1nc2c(OCc3cccc(OC)c3)cccn2c1N(C)C(=O)C(C)C,4100
20,O=C1C(Sc2cccc(F)c2)=C[C@@]2(O)CC[C@@H](O)[C@]1(Sc1cccc(F)c1)[C@H]2O,5520
21,CN1CCCN(S(=O)(=O)c2ccc3c(c2)OCCO3)CC1,22400 (active)
22,COc1ccc(C2OC(CCc3ccccc3)Cc3[nH]c(=S)[nH]c(=O)c32)cc1 (stereo not given),5590
23,COC(=O)c1c(C)[nH]c(C(=O)NCCc2ccc(S(N)(=O)=O)cc2)c1C,3790
24,COc1ccc(C(NC(=O)C2CCN(CCCc3ccccc3)CC2)c2cccs2)cc1 (stereo not given),3340

row,SMILES,fluorescence intensity
1,CC(Oc1ccc(Cl)cc1Cl)C(=O)/C=C/N(C)C (stereo not given),18300 (active)
2,COc1ccc(CCn2c(NCCCN3CCOCC3)nc3c2c(=O)[nH]c(=O)n3C)cc1,4180
3,COc1ccc(NC(=O)NCc2ccc3c(c2)OCO3)c(OC)c1,5960
4,Cc1ccc(S(=O)(=O)NCCNC(C)c2ccc(Br)cc2)cc1 (stereo not given),3800
5,CCCCn1nc(C(=O)N2CCc3ccccc32)c2ccccc2c1=O,23400 (active)
6,CN(C)C(=O)CSc1n[nH]c(-c2ccco2)n1,2630
7,Cc1cc(C)cc(OCC(=O)Nc2cc(NC(=O)COc3cc(C)cc(C)c3)cc(C(=O)O)c2)c1,3790
8,O=C(NCc1cccnc1)c1cc(C2CCCCN2C(=O)CCc2ccccc2)on1 (stereo not given),3910
9,CC(C)Nc1ncnc2c1ncn2[C@H]1CN(Cc2ccncc2)C[C@@H](CO)O1,2910
10,O=C(Nc1ccccc1-c1ccccc1)c1cccs1,4880
11,CCOC(=O)[C@]12CCC=C1N(Cc1ccco1)C(=O)[C@H](CC(=O)NCc1cccc(C(F)(F)F)c1)C2,4290
12,Cc1cc(C)c2cc(CN(Cc3nnnn3Cc3ccc(F)cc3)C3CCCC3)c(=O)[nH]c2c1,22000 (active)
13,CC1Cc2[nH][nH]c(=O)c2C(C2CCCC2)O1 (stereo not given),6280
14,CNc1cc(-c2c(OC)cccc2OC)ncn1,3890
15,CCOc1ccc(NC(=O)c2ccccc2NS(C)(=O)=O)cc1,9540
16,CSc1ccc(CN2CCC2(C)C(=O)Nc2ccc(C)c(O)c2)cc1 (stereo not given),3540
17,CC(Oc1ccc(Cl)cc1)C(=O)OCC(=O)Nc1ncc(Cl)cc1Cl (stereo not given),2090
18,O=C(CSc1ccc(/C=N/NC(=O)c2cccc(F)c2)o1)Nc1ccccc1,8800
19,COc1c(C)cc(C(O)c2ncc(-c3cccc(C(F)(F)F)c3)[nH]2)cc1C (stereo not given),2880
20,Nc1scc[n+]1Cc1cccc2cccnc12,3430
21,Cc1c(NC(=O)c2coc(=O)c(Br)c2)c(=O)n(-c2ccccc2)n1C,2950
22,Cc1cc(O)ccc1-c1cc(C(=O)NCc2cc(C(F)(F)F)cc(C(F)(F)F)c2)[nH]n1,4030
23,Cc1ccc(S(=O)(=O)N2CCN(C(=O)CN3C(=O)NC(C)(c4ccc(Cl)cc4)C3=O)CC2)c(C)c1 (stereo not given),3900
